Source: PubChem (several laboratories)
Sampled rows, rich in hits. Any-hit rate of the full collection: about 4.5%.
aSyn 5UTR inh – MLPCN primary screen, SNCA 5' untranslated region | alpha-synuclein 5'UTR reporter, inhibitor activity | inhibition, % (tested at 7.5 µM) | 300,000 compounds, 0.82% hits; in the data active = inhibition above about 60%;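 also: H4 neuroglioblastoma cells stably carrying SNCA 5'UTR luciferase fusion; 0% = DMSO wells and 100% = positive control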
Jurkat NFkB inh – inhibitors of the PMA/ionomycin-induced NF-kB reporter in Jurkat cells; PMA/ionomycin-induced NF-kB luciferase reporter, luminescence; inhibition, % at 4 µM; 330,000 compounds, 0.53% hits; in the data active = inhibition above about 50%
Gli-Sufu antag – antagonists of Gli-Sufu signaling; Sufu-KO-LIGHT fibroblasts, Gli luciferase reporter luminescence; inhibition, % at 5 µM; 340,000 compounds, 0.74% hits; AID 588413;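 active = inhibition above about 55%, limit read from the data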;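 also: 0% = DMSO-treated cells and 100% = wells with medium but no cells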
697 NFkB inh – lowers PMA/ionomycin-induced NF-kB signal in 697 B cells; 697 B-cell NF-kB luciferase reporter, 16 h; inhibition, % at 4 µM; 330,000 compounds, 0.33% hits; AID 435022; in the data active = inhibition above about 35%
CSC inhib – blocks cancer stem cells. cancer stem cell-like cells viability, luminescence. inhibition, % at 7.5 µM. 300,000 compounds, 1.1% hits. AID 2717; in the data active = inhibition above about 75%; tested in HMLE shEcad cells
Mdm2 MdmX PPI – disrupts the human Mdm2-MdmX interaction. SaOS-2 split-luciferase Mdm2/MdmX complementation, luminescence. inhibition, % at 8 µM. 330,000 compounds, 3% hits;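 active = inhibition of at least 50% at 8 µM in the primary screen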
Target sequence (O15151 whole entry, looked up): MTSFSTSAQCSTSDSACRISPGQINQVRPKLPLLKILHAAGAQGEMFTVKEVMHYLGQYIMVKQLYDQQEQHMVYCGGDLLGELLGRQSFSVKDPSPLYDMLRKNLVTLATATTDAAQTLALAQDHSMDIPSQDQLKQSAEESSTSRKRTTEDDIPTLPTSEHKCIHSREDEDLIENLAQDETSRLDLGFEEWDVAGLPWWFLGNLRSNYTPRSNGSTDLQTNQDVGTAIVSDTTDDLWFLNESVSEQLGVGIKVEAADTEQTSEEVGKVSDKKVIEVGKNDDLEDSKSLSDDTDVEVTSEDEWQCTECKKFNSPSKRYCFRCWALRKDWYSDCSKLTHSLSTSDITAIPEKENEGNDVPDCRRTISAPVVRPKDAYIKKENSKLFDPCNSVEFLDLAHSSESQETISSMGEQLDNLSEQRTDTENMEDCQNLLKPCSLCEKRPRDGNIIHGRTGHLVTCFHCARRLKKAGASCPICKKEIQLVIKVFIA
Target sequence (Q00987 whole entry, looked up): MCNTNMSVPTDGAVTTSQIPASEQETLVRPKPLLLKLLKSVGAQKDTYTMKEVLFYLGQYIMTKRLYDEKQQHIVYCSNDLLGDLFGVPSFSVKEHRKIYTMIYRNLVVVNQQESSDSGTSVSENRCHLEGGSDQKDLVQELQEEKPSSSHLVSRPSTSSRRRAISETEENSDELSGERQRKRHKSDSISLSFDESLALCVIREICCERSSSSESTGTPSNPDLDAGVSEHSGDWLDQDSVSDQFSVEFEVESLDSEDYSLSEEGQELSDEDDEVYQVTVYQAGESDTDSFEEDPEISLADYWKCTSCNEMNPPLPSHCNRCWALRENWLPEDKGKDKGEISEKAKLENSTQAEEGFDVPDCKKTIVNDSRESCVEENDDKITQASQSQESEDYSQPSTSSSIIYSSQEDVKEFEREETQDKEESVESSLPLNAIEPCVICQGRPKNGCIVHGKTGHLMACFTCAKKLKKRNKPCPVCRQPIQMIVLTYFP
Numbers without * were called inactive; nt = no result shown.

SMILES | aSyn 5UTR inh | Jurkat NFkB inh | Gli-Sufu antag | 697 NFkB inh | CSC inhib | Mdm2 MdmX PPI
Cc1ccc(Cl)cc1NC(=O)c1ccccc1OCC(=O)Nc1ccc(Cl)cc1 | -10 | -6 | 11 | 1 | 78* | 22
O=Cc1s/c(=N\S(=O)(=O)c2ccccc2)n(CCCCl)c1Cl | 70* | nt | -2 | nt | nt | nt
CC(C)=CCc1c(O)cc2c(=O)c3ccc(O)cc3oc2c1O | -141 | -25 | -23 | -4 | 83* | -57
COc1ccc(N(C(=O)c2snc(C(N)=O)c2N)C(CC(C)C)C(=O)NCC2CCCO2)cc1 (stereo not drawn) | -7 | 9 | 20 | -5 | -8 | -14
CCc1nc(N2CCCCC2)c2oc3ccccc3c2n1 | -16 | -11 | 6 | -16 | 35 | -9
O=S(=O)(c1ccccc1)N1CCN(c2cc(-c3ccccc3)nc3ncnn23)CC1 | -23 | 41 | 57* | 12 | nt | -15
CCc1ccc(-c2csc3ncn(CC(=O)N4CCOCC4)c(=O)c23)cc1 | 14 | 8 | 3 | 1 | 7 | 9
Cn1c(=O)c(Nc2ccc(O)cc2)c2c3c(cccc31)C(=O)c1ccccc1-2 | 47 | 11 | 1 | 23 | 29 | 20
COC(=O)c1ccc2nc(Nc3nc4ccc(F)cc4s3)sc2c1 | 75* | nt | -29 | nt | 53 | nt
CN(C)S(=O)(=O)c1cccc(-c2csc(N/N=C/c3ccco3)n2)c1 | -24 | -6 | -9 | -3 | -7 | -4
COc1ccc(COc2cc(-c3cccc(OC)c3)nc3ccc(NC(=O)c4ccc(N(C)C)cc4)cc23)cc1 | 1 | -6 | 4 | 33 | 80* | 39
O=S(=O)(Nc1ccc(-c2csc(-c3ccccc3)n2)cc1)c1ccccc1 | 17 | -8 | -40 | 9 | 148* | -2
CN(C)S(=O)(=O)c1ccc(C(=O)Nc2nc(-c3cc4ccccc4o3)cs2)cc1 | -137 | 34 | 50 | 22 | 9 | 9
O=C(CON=C1c2ccccc2-c2ccccc21)NC12CC3CC(CC(C3)C1)C2 | 4 | -23 | 14 | -2 | 179* | 26
O=[N+]([O-])c1cc([N+](=O)[O-])c(Oc2cccc3ccccc23)cc1NN1CCCCC1 | nt | nt | 7 | nt | nt | nt
COc1cc(-c2noc(C)c2C(=O)N[C@@H](CO)Cc2ccccc2)cc(OC)c1OC | nt | nt | -1 | nt | nt | nt
CCCCN(C)S(=O)(=O)c1ccc(C(=O)Nc2nnc(-c3cccs3)o2)cc1 | 81* | 3 | nt | -29 | 111* | 45
CC1C(=O)C(C)C(c2ccc(Cl)cc2)NC1c1ccc(Cl)cc1 (stereo not drawn) | 68* | 0 | -3 | -15 | 55 | -17
C=CCn1c(O)c(C2=c3ccccc3=NC2=O)c2ccccc21 | -29 | -7 | -14 | -7 | 96* | 31
COC(=O)c1nn(-c2ccc(-c3ccccc3)cc2)cc1O | 67* | -84 | 10 | -149 | 21 | -78
Cc1ccc(-c2cc(-c3ccccc3Cl)[nH]n2)c(O)c1 | -221 | -143 | -68 | -163 | 112* | -68
O=C(N/N=C/c1cccc(O)c1)c1ccc(COc2ccccc2Br)cc1 | -32 | 1 | -12 | -4 | 87* | 24
COC(=O)c1ccccc1NC(=O)c1ccccc1OC | 0 | 14 | 8 | 19 | -4 | 5
C=C(C)CSc1nc(N)c2c(C)c(C)sc2n1 | -51 | -72 | -48 | -115 | -2 | 5
C/C(NC(=O)c1cccc(F)c1)=C1/C(=O)C[C@@H]2[C@H]1C2(C)C | -183 | -29 | -17 | -38 | 92* | -8
SMILES | aSyn 5UTR inh | Jurkat NFkB inh | Gli-Sufu antag | 697 NFkB inh | CSC inhib | Mdm2 MdmX PPI
CCOC(=O)c1c(CSc2ccc(C)cc2)oc2ccc(O)cc12 | 14 | 6 | -5 | -14 | 135* | 25
Cc1ccc(NC(=O)Nc2ccc3c(c2)N(C)C(=O)CS3)nc1 | -11 | 10 | -11 | -78 | -9 | -3
COc1ccc(NC(=O)CCC(=O)c2cc(C)sc2C)cc1 | nt | -14 | -1 | -2 | nt | 19
Nc1ccc2oc(-c3cccc4ccccc34)nc2c1 | 71* | -114 | 3 | -99 | 23 | -28
CN1CCN(c2ccccc2NC(=O)COc2ccc(Br)cc2)CC1 | -10 | 0 | 11 | -5 | -11 | 32
COc1ccc(Nc2nnc(-c3ccccc3)c3ccccc23)cc1C(=O)N1CCCCC1 | 2 | -2 | 22 | 0 | 97* | 25
CN1/C(=C/C=N/NC(=O)c2ccc([N+](=O)[O-])cc2)C(C)(C)c2ccccc21 | -6 | -6 | 11 | 12 | nt | 19
O=C(COc1ccccc1)Nc1nn[nH]n1 | 3 | 3 | 0 | 6 | nt | -32
CCC1=NN(C(=O)CCc2ccccc2O)C(O)(C(F)(F)F)C1 (stereo not drawn) | 13 | -4 | -1 | 24 | -2 | 9
Cc1cccc(NC(=O)c2ccc3nccnc3c2)c1C | -23 | 6 | 17 | -5 | -2 | 33
NC(C(=O)O)C1ON=C(Cl)C1O (stereo not drawn) | nt | nt | -14 | nt | nt | nt
Cc1c(/C=N\NC(=O)C2COc3ccccc3O2)c2ccccc2n1C (stereo not drawn) | 102* | nt | 29 | nt | 52 | nt
CC(=O)Nc1ccc(/C(C)=N/NC(=O)c2ccc(F)cc2)cc1 | -40 | -6 | -9 | -6 | 8 | -10
CC1O[C@@H](OCC2O[C@@H](Oc3cc(O)c4c(c3)OC(c3ccc(O)cc3)CC4=O)[C@H](O)[C@@H](O)[C@@H]2O)[C@H](O)[C@H](O)[C@H]1O (stereo partly drawn) | nt | -3 | -26 | 19 | 1 | 2
CCc1cc2ccc(C)cc2nc1SCC(=O)c1ccc(NC(C)=O)cc1 | -5 | -10 | 9 | -8 | 87* | 7
CCC(C)Sc1ccc(-c2nc3cnccn3c2NC2CCCCC2)cc1 (stereo not drawn) | 6 | -24 | -2 | -24 | 126* | 15
COc1ccc(-n2cnnc2SCC(=O)Nc2ccccc2F)cc1 | 2 | 8 | -11 | 16 | -9 | 17
CCCc1cc(=O)[nH]c(SCC(=O)Nc2sc(C(N)=O)c(C)c2C(=O)OCCOC)n1 | nt | -1 | 20 | 13 | 94* | 17
C=CC(=O)Nc1cccc(Oc2ccnc3[nH]ccc23)c1 | nt | nt | -13 | nt | nt | nt
O=C(Nc1ccc([N+](=O)[O-])cc1)Nc1ccc(OC(F)F)c(Cl)c1 | nt | nt | 58* | nt | 103* | nt
CC(=O)N1c2ccc(S(=O)(=O)N3CCC(C(=O)Nc4cccc(Cl)c4)CC3)cc2CC1C (stereo not drawn) | 25 | 30 | 73* | -11 | 7 | 33
Cc1ccc(S(=O)(=O)/N=C2/C=C(Sc3ncn[nH]3)C(=O)c3ccccc32)c(C)c1 | nt | nt | nt | nt | 103* | nt
CC(=O)Nc1cccc(/C(C)=N/N2C(C)CCCC2C)c1 (stereo not drawn) | -4 | -25 | 5 | -8 | nt | 0
